From PubChem BioAssay come the findings set out here.

One test has as its target Albumin (Bos taurus) (UniProt P02769). Nature of the test: compounds binding labelled BSA control protein – biochemical, small-molecule microarray, Alexa647 label, 635/667 nm fluorescence, artefact control for SMM control protein annotation, profiling panel (AID 1118).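 Further: score merges 667 nm emission intensity and signal-to-noise per printed compound spot.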 The conditions noted are these: BSA-A647 binding, fluorescence 635 nm, higher = more signal.
The nature of test [1]: probe aXIP binding to arrayed compounds – biochemical, NeuroSMM set, 635/667 nm fluorescence, primary screen (AID 1119).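 Further: probe is the protein aXip251-270 applied at 1 µg/mL to compound-printed slides; binding of probe to printed compounds measured as 667 nm fluorescence plus signal to noise.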 The following applies: small-molecule microarray, higher = more signal, called active from +8 up or from −8 down.
Test [2] is described as follows: probe aNOTCH3 binding on compound microarray – biochemical, small-molecule microarray, 635/667 nm fluorescence, primary screen (AID 1120).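 Further: probe is a biotin-tagged antibody raised against NOTCH3 rather than NOTCH3 protein; score merges spot fluorescence near 667 nm with spot signal to noise.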 The following applies: higher = more signal.
The nature of test [3]: probe aNOTCH2 binding on compound microarray – biochemical, small-molecule microarray, 635/667 nm fluorescence, primary screen (AID 1121).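 Further: score merges feature fluorescence read at 667 nm with its signal to noise.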 The following applies: higher = more signal.
The target in test [4] is Carbonic anhydrase 2 (Homo sapiens) (UniProt P00918). Nature of the test: compounds binding carbonic anhydrase 2 – biochemical, small-molecule microarray, Alexa647-labelled CAII, profiling panel (AID 1122). The conditions noted are these: CAII-A647 binding fluorescence, higher = more signal.
Test [5] is described as follows: COS7 lysate on small-molecule microarray, probe aHis, 635 nm (AID 1123).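 Further: z-score combines 667nm fluorescence intensity with signal-to-noise per printed compound spot.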 The following applies: COS7 cell lysate, fluorescence, higher = more signal.
A short description of test [6]: probe aLAP1 signal on lysate-treated microarray – cell lysate, small-molecule microarray, COS7 lysate, primary screen (AID 1124).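 Further: lysate comes from COS7 cells expressing LAP1 and is applied at 0.3 µg/mL; score merges spot fluorescence near 667 nm with signal-to-noise over triplicate slides.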 The conditions noted are these: probe aLAP1, fluorescence, higher = more signal.
A further test deals with Sam68 (KHDRBS1). Nature of the test: compounds binding KHDRBS1 protein – biochemical, small-molecule microarray, 635 nm fluorescence, primary screen (AID 1125).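 Further: score merges 667 nm channel intensity with signal to noise over triplicate slides.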 The following applies: higher = more signal.
The test system of test [7] is Chordin-like protein 2 (CHRDL2). Nature of the test: compounds binding chordin-like 2 – biochemical, small-molecule microarray, 635 nm fluorescence, primary screen (AID 1126).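 Further: printed compound slides probed with Chrdl2 protein at 4 µg/mL for 1 h at 4 C; score merges 667 nm emission intensity with signal to noise over three replicate slides.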 The conditions noted are these: fluorescence 635 nm, higher = more signal.
In test [8] the target is Concanavalin-A (Canavalia ensiformis) (UniProt P02866). Put plainly: compounds binding concanavalin A lectin – biochemical, small-molecule microarray, Alexa647 label, 635 nm, artefact control for SMM control protein annotation, primary screen (AID 1127).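 Further: z combines 667 nm emission intensity with signal-to-noise across three replicate slides.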 The following applies: ConA-A647 binding fluorescence, higher = more signal.
Sequence of Concanavalin-A (Canavalia ensiformis) (P02866 whole entry, looked up): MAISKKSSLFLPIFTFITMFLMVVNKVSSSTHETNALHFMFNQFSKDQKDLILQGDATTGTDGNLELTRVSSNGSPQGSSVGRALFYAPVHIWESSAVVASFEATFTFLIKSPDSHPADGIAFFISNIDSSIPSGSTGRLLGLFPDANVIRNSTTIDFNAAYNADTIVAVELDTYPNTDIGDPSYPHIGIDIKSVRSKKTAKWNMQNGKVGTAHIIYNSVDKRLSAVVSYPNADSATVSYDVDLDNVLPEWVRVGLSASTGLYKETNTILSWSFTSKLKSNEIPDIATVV

The source made the active and inactive calls.

Sequence of Albumin (Bos taurus) (P02769 whole entry, looked up): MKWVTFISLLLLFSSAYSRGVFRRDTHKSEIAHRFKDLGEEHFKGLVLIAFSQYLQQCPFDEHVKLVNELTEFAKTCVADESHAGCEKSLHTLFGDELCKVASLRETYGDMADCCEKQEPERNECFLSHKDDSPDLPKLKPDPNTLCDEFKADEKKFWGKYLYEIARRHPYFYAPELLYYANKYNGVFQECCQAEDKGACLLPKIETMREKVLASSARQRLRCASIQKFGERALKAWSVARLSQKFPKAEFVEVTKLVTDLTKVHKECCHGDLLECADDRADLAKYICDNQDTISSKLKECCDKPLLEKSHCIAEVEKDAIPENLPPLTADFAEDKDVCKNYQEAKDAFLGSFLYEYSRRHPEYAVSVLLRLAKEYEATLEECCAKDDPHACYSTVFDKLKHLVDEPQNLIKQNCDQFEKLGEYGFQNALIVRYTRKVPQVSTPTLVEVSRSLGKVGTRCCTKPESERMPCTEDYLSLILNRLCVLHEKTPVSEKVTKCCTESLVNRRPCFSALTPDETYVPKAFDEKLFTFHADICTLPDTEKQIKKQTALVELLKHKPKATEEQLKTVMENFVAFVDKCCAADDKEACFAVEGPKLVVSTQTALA

For `COCC1=C([C@H](O)CCc2ccccc2)[C@H](CO)n2c(=O)n(-c3ccccc3)c(=O)n2C1`, the composite z-score is -0.442 with Albumin (Bos taurus); -0.0014 in test [2]; -0.212 in test [3]; -0.447 in test [4]; -0.303 in test [5]; -0.469 in [6]. Further, the composite z-score was -0.73 in the test with Sam68 (KHDRBS1), 0.319 in [7] and 0.134 in test [8]. For the same molecule, in [1], the composite Z-score was 0.0423 (inactive).
`COCCOC(=O)N1C(=O)[C@@]2(c3cc(C#CC4(O)CCCCCC4)ccc31)[C@H](C(=O)NC[C@H](O)c1ccccc1)[C@H]1C(=O)O[C@H](c3ccccc3)[C@H](c3ccccc3)N1[C@@H]2c1ccc(O)cc1`: the composite z-score in the test with Albumin (Bos taurus) is 0.456; in test [2], -0.0362; in test [3] it was -0.0846; in test [4] it was 0.618; in test [5] it was 1.51; in [6], 1.42. The composite z-score is 1.16 in the test with Sam68 (KHDRBS1), -0.112 in test [7] and 1.09 in test [8]. The composite Z-score in test [1] is -0.275 (inactive).
With `CCN(CC)c1ccc(N2CC=CC34O[C@@H]5C=CCOC(=O)[C@@H]5[C@H]3C(=O)N(CCO)[C@@H]4C2=O)cc1` (stereo not given in full), the composite z-score with Albumin (Bos taurus) was -0.869; in test [2], 0.0035; in [3], -0.24; in [4], 0.913; in test [5], -0.368; in test [6], -0.714. Moreover, the composite z-score in the test with Sam68 (KHDRBS1) was -0.683; in test [7], -1.83; in [8], -1.14. Moreover, the composite Z-score in test [1] is 2.39 (inactive).
With `COc1ccc([Si](C)(C)[C@H]2[C@H](CCO)O[C@@]3(C(=O)N(Cc4ccccc4)c4ccc(N(C=O)c5ccccc5)cc43)[C@@H]2C)cc1`, the composite z-score was 0.717 in the test with Albumin (Bos taurus); 0.0576 in test [2]; -0.0984 in test [3]; 0.189 in [4]; 0.929 in test [5]; 0.0964 in test [6]. Further, the results for the composite z-score (in the test with Sam68 (KHDRBS1); in test [7]; in [8]) were 0.936, -0.0384 and 1.02, respectively. The composite Z-score in [1] was -0.328 (inactive).
For the molecule `C=C(COC)/C(=C/C[C@H](OC(=O)c1ccncc1)c1ccc(OCCO)cc1)c1cc(C(=O)OC)ccc1OC`, the composite z-score was 0.401 with Albumin (Bos taurus); 0.325 in test [2]; -0.123 in test [3]; 0.357 in test [4]; 1.39 in test [5]; 0.84 in test [6]. Besides, the values for the composite z-score (in the test on Sam68 (KHDRBS1); in [7]; in test [8]) were 1.26, 0.249 and 0.952, respectively. In test [1], the composite Z-score was 0.3 (inactive).
Take `C/C=C/CN(C(=O)C#Cc1ccccc1)[C@H](CO[Si](C)(C)C(C)(C)C)c1ccccc1`: the composite z-score was -0.907 with Albumin (Bos taurus); -0.384 in test [2]; -0.22 in [3]; 0.599 in test [4]; 0.043 in test [5]; -0.155 in [6]. For the same molecule, the composite z-score in the test with Sam68 (KHDRBS1) was 0.248; in test [7] it was -0.553; in test [8], -1.17. Also, the composite Z-score in [1] was -0.357 (inactive).
On to `COCCOC(=O)N1C(=O)[C@@]2(c3cc(C#CC4(O)CCCCCC4)ccc31)[C@H](c1ccc(OCCO)cc1)N1[C@H](c3ccccc3)[C@H](c3ccccc3)OC(=O)[C@H]1[C@@H]2C(N)=O`, for which the composite z-score in the test with Albumin (Bos taurus) is 0.119; in test [2], 0.0876; in test [3], -0.0907; in [4], 0.3; in [5], 0.615; in test [6], 0.519. For the same molecule, the composite z-score in the test with Sam68 (KHDRBS1) stood at 1.3; in test [7] it was 0.986; in test [8] it was 1.17. In addition, the composite Z-score in test [1] is 0.189 (inactive).
As to `CC(C)C[C@H]1NC(=O)[C@H](Cc2ccccc2)NC(=O)[C@@]23C(=O)N[C@@H](Cc4ccccc4)C2[C@H](C)[C@@]2(C)O[C@H]2C3/C=C/C/C=C\CNC1=O` (stereo not given in full), the composite z-score in the test with Albumin (Bos taurus) is -0.235; in [2] it was -0.0077; in test [3], -0.153; in test [4], 0.535; in test [5], 1.14; in [6] it was 0.495. For the same molecule, the composite z-score with Sam68 (KHDRBS1) was 1.3; in test [7], 0.937; in test [8], 0.738. For the same molecule, the composite Z-score in [1] is 0.63 (inactive).
With `CCc1cccc(NC(=O)O[C@H]2[C@H](OC(=O)Nc3ccc4c(c3)OCO4)[C@H](OC(=O)Nc3ccc4c(c3)OCO4)[C@@H](OC)O[C@@H]2CO)c1`, the composite z-score with Albumin (Bos taurus) is 0.208; in test [2], 0.337; in test [3] it was 0.817; in test [4], 0.486; in test [5] it was 2.46; in test [6], -0.0378. For the same molecule, the composite z-score is 1.29 in the test on Sam68 (KHDRBS1), -0.0095 in test [7] and 1.14 in test [8]. Besides, the composite Z-score in test [1] is 1.31 (inactive).
Take `Cc1ccc(F)cc1S(=O)(=O)N[C@@H]1CCN(Cc2ccc3[nH]ccc3c2)C1`: the composite z-score with Albumin (Bos taurus) was -0.213; in test [2] it was 0.128; in test [3], -0.176; in test [4] it was 0.713; in test [5] it was 0.95; in test [6] it was -0.126. For the same molecule, the results for the composite z-score (in the test with Sam68 (KHDRBS1); in test [7]; in [8]) were 0.605, 0.651 and 0.463, respectively. Further, in test [1], the composite Z-score was 0.688 (inactive).
As to `[N-]=[N+]=NCc1ccccc1[C@H]1OC(c2ccc(OCCCO)cc2)=N[C@@]1(Cc1ccccc1)C(=O)N1CCOCC1`, the composite z-score in the test with Albumin (Bos taurus) came to 0.912; in [2] it was 0.754; in test [3] it was 0.294; in [4], 0.55; in test [5], 2.97; in test [6] it was 0.204. The composite z-score was 1.3 in the test on Sam68 (KHDRBS1), -0.0573 in test [7] and 1.14 in [8]. In [1], the composite Z-score was 0.475 (inactive).
Consider `CCOC(=O)C[C@H]1[C@H](OC(=O)c2cc3ccccc3oc2=O)[C@@H](NC(=O)C2CCCCC2)c2cc(OCCCO)ccc2N1C(=O)Cc1ccc(OC)cc1`, for which the composite z-score with Albumin (Bos taurus) was 0.259; in [2] it was 1.41; in test [3], -0.0111; in test [4], 0.51; in test [5], 0.988; in test [6] it was 0.319. Further, the composite z-score with Sam68 (KHDRBS1) is 0.736; in test [7] it was 0.328; in [8], -0.146. For the same molecule, in [1], the composite Z-score is 0.127 (inactive).
On to `COCCOC(=O)N1C(=O)[C@@]2(c3cc(C#CCC(C(=O)OC)C(=O)OC)ccc31)[C@H](c1ccc(OCCO)cc1)N1[C@H](c3ccccc3)[C@H](c3ccccc3)OC(=O)[C@H]1[C@@H]2C(=O)N1CCCCCCC1`, for which the composite z-score with Albumin (Bos taurus) worked out at 0.256; in [2], 1.77; in test [3], 0.597; in [4] it was 0.604; in test [5], 3.41; in test [6], 0.986. The composite z-score was found to be 1.3 in the test on Sam68 (KHDRBS1), 1.3 in test [7] and 1.1 in test [8]. Moreover, the composite Z-score in test [1] is 2.32 (inactive).
Turning to `CCCC[C@H]1OB(O)C[C@H]2C1=C(COC)C[C@H]1C(=O)C=CC(=O)[C@H]12`, the composite z-score with Albumin (Bos taurus) is -0.183; in [2] it was 0.029; in [3] it was 0.144; in test [4] it was -0.104; in test [5], -0.279; in test [6], -0.236. The composite z-score in the test on Sam68 (KHDRBS1) was 0.684; in test [7] it was 0.676; in test [8], 0.486. Besides, the composite Z-score in test [1] was 0.727 (inactive).
